These results are taken from PubChem BioAssay (NCATS).

Inconclusive results are not listed. Calls of active or inactive are those of the source. Unless noted, calls follow the shape of the dose curve; as a rule, active = well fitted curve in the direction sought with a large enough effect; inconclusive = small, poorly fitted or top-dose-only effect, or another doubt; inactive = no such curve, though single readings can be large; an effect the other way counts as inactive or inconclusive.

Test [1] concerns the target Lysosomal acid glucosylceramidase (Homo sapiens) (UniProt P04062). Nature of the test: Glucocerebrosidase-p2 (AID 348; in the data active = potency below about 10 µM; also: potency is read from the fitted curve at half-maximal effect). The following applies: purified GBA, blue fluorogenic substrate, 40 min. The procedure, abridged:
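Compounds titrated from 0.6 nM upwards against 0.2 nM enzyme in pH 5.9 citric acid/KH2PO4, taurocholate, tween-20; blue fluorogenic substrate 80 uM, 40 min room temperature, stopped and read Ex 365/Em 440 for AC50.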

The nature of test [2]: AP1 Signaling Pathway (AID 357; active = well fitted curve in either direction with a large enough effect, not every such curve was filed as active; also: % is scaled to controls: 0 for no effect and ±100 for the full control effect). The following applies: ME-180 AP-1-bla reporter, EGF-induced, beta-lactamase ratio, 5 h; at 7.69 µM (top of the series) unless noted. In outline: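 AP-1-bla ME-180 cells with beta-lactamase reporter under AP-1 response element, stimulated with EC50 EGF; compounds titrated, 5 hours at 37 degrees Celsius. CCF4 read at 460/530 nm ratio; positive and negative modulators judged by AC50.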

The target of test [3] is Cytochrome P450 1A2 (Homo sapiens) (UniProt P05177). Nature of the test: p450-cyp1a2 (AID 410; calls by dose curve; also: potency is read from the fitted curve at half-maximal effect). The conditions noted are these: recombinant CYP1A2, luciferin-ME demethylation, luminescence; series mostly up to 57 µM. The procedure, abridged:
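Inhibition was calculated relative to 57 uM furafylline (full inhibition). The reaction used human CYP1A2 at 20nM with Luciferin-ME at its Km, 100uM, driven by an NADPH-regenerating system for 60 min at room temperature.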

A short description of test [4]: Stat Signaling Pathway (AID 446; active = well fitted curve in either direction with a large enough effect, not every such curve was filed as active;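 also: ME-180 cervical cancer cells given 40 pM IL-6 alongside compound; SIE-controlled beta-lactamase reporter measured as 460/530 nm FRET emission ratio; % is scaled to controls: 0 for no effect and ±100 for the full control effect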). The following applies: ME-180 (cervical carcinoma) SIE beta-lactamase reporter, IL-6 stimulated, 5 h; at 7.69 µM (top of the series) unless noted. The procedure, abridged: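 IL-6/STAT signaling read in ME-180 cells via an SIE beta-lactamase reporter. Stimulus was 40 pM IL-6 (its AC50) for 5 hrs, so both activation and inhibition register.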
Test [5] has as its target Glucocorticoid receptor (Homo sapiens) (UniProt P04150). Nature of the test: GR-GFP Redistribution (AID 450;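 active = compounds whose dose series gives a full or clear partial fitted curve of increased nuclear translocation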; also: potency is read from the fitted curve at half-maximal effect). The conditions noted are these: U2OS GR-GFP nuclear translocation, laser cytometry, 2 h.
For test [6] the target is unchanged. Kind of test: GR-EFC Redistribution (AID 451; calls by dose curve; also: potency is read from the fitted curve at half-maximal effect). The conditions noted are these: CHO-K1 GR-EFC translocation, beta-gal luminescence, 2 h. The procedure, abridged: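 Translocation of GR-ED fusion to nuclear EA restores b-gal, read by luminescence after 1 h room-temperature detection. Engineered CHO-K1 biosensor cells, 1,000/well, exposed 2 h at 37 C to titrations up to 46 uM final.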

Test [7] concerns the target Mitogen-activated protein kinase 10 (Mus musculus) (UniProt Q61831). Nature of the test: JNK3 AlphaScreen Assay (AID 530; active = well fitted curve in either direction with a large enough effect, not every such curve was filed as active;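 also: kinase came from lysate of stimulated human HepG2 cells; signal reports phosphorylation of biotinylated GST-cJun 1-79 at Ser73 with 10 µM ATP; % is scaled to controls: 0 for no effect and ±100 for the full control effect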). The following applies: JNK3 lysate, c-Jun phosphorylation; series mostly up to 57.1 µM. In outline:
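Room-temperature AlphaScreen kinase assay; pre-activated HepG2 lysate as JNK3 source, biotin-GST-cJun(1-79) substrate, 10 uM ATP, compound 15 min preincubation.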

The target in test [8] is Cytochrome P450 3A4 (Homo sapiens) (UniProt P08684). Nature of the test: qHTS Assay for Inhibitors and Substrates of Cytochrome P450 3A4 (AID 884). Also: nearly all actives have a fitted effect of over 50% in size. Also: potency is read from the fitted curve at half-maximal effect. The conditions noted are these: recombinant CYP3A4, Luciferin-PPXE luminescence; series mostly up to 57.1 µM. The procedure, abridged:
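20 nM human CYP3A4 with 25 uM Luciferin-PPXE (at KM) in 200 mM KPO4, preincubated 10 min with compound; NADPH regeneration started a 60 min RT reaction. Luciferin detected by luminescence, normalized to 57 uM ketoconazole as full inhibition.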

Test [9] has the same target. Nature of the test: qHTS Assay for Activators of Cytochrome P450 3A4 (AID 885). Also: nearly all actives have a fitted effect of over 65% in size. The conditions noted are these: recombinant CYP3A4, Luciferin-PPXE luminescence, 60 min; series mostly up to 57.1 µM. The procedure, abridged:
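Quantitative HTS format: compounds preincubated with 20nM human CYP3A4 and Luciferin-PPXE substrate at KM, reaction started by NADPH regeneration, stopped after 60 min, luciferase luminescence read 20 min later.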

The target in test [10] is Cytochrome P450 2C19 (Homo sapiens) (UniProt P33261). Kind of test: qHTS Assay for Inhibitors and Substrates of Cytochrome P450 2C19 (AID 899). Also: potency is read from the fitted curve at half-maximal effect; nearly all actives have a fitted effect of over 60% in size. The following applies: recombinant CYP2C19, luciferin-H EGE luminescence; series mostly up to 57.1 µM. In outline: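 5nM enzyme + 10uM Luciferin-H EGE (=KM), 50mM KPO4; cpd pin-transferred, 10 min 37C; NADPH regen, 60 min 37C; stopped w/ luciferin detection reagent, 20 min; luminescence. Normalized to 57uM ketoconazole (AC100).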
Chain of Cytochrome P450 2C19 (Homo sapiens) (P33261 whole entry, looked up): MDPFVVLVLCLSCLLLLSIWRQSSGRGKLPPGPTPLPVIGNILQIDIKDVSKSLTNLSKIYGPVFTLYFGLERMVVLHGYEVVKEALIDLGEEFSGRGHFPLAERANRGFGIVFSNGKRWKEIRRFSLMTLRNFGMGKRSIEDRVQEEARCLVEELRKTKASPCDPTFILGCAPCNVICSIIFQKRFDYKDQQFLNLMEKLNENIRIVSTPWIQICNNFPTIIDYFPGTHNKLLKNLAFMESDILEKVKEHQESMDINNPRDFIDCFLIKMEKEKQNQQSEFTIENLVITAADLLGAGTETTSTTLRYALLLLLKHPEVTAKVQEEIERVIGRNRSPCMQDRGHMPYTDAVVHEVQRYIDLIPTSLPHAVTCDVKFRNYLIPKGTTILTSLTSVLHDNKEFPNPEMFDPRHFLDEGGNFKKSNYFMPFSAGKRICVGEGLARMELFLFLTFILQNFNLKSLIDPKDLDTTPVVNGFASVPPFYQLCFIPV

Test [11] in a line: qHTS Assay for Lipid Storage Modulators (AID 1519; calls by dose curve). The following applies: Drosophila S3 cells, BODIPY lipid droplet/cell ratio, laser cytometry, cells loaded with oleic acid; for activity change, negative = inhibition: at 57.5 µM (top of the series). The procedure, abridged:
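Cells seeded at 5,000 per well were treated with compounds over a concentration series and loaded with oleic acid (400 uM, as added). Lipid droplet fluorescence (488 nm excitation, 500-530 nm channel) was read by laser-scanning cytometry and normalized to 20 uM Triacsin C.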

Test [12] has as its target Dual specificity protein kinase CLK4 (Homo sapiens) (UniProt Q9HAZ1). Nature of the test: qHTS Assay for Inhibitors of CDC-like Kinase 4 (ADP-FP Assay) (AID 1795).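 Also: recombinant human CLK4 phosphorylating RS repeat peptide at 1 µM ATP; % is scaled to controls: 0 for no effect and ±100 for the full control effect; nearly all actives have a fitted effect of over 60% in size.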 The conditions noted are these: Transcreener ADP fluorescence polarization; series mostly up to 50 µM. In outline: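 Inhibition of ADP formation by 6.25 nM Clk4 is measured using 1 uM ATP and 100 uM RS repeat peptide over one hour. Produced ADP displaces a fluorescent tracer from antibody, lowering polarization.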

The target in test [13] is Ubiquitin carboxyl-terminal hydrolase 1 (Homo sapiens) (UniProt O94782). Nature of the test: Inhibitors of USP1/UAF1: Pilot qHTS (AID 504865).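 Also: rhodamine fluorescence freed from ubiquitin-rhodamine substrate followed over time; top concentration of the series differs between compounds; % is scaled to controls: 0 for no effect and ±100 for the full control effect; nearly all actives have a fitted effect of over 35% in size.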 The following applies: purified USP1/UAF1, Ub-rhodamine cleavage fluorescence; series mostly up to 54.9 µM. In outline: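 Kinetic fluorescence assay: 1nM USP1/UAF1, 15 min compound preincubation, then 150nM Ub-Rho; 480/540 nm.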
Chain of Ubiquitin carboxyl-terminal hydrolase 1 (Homo sapiens) (O94782 whole entry, looked up): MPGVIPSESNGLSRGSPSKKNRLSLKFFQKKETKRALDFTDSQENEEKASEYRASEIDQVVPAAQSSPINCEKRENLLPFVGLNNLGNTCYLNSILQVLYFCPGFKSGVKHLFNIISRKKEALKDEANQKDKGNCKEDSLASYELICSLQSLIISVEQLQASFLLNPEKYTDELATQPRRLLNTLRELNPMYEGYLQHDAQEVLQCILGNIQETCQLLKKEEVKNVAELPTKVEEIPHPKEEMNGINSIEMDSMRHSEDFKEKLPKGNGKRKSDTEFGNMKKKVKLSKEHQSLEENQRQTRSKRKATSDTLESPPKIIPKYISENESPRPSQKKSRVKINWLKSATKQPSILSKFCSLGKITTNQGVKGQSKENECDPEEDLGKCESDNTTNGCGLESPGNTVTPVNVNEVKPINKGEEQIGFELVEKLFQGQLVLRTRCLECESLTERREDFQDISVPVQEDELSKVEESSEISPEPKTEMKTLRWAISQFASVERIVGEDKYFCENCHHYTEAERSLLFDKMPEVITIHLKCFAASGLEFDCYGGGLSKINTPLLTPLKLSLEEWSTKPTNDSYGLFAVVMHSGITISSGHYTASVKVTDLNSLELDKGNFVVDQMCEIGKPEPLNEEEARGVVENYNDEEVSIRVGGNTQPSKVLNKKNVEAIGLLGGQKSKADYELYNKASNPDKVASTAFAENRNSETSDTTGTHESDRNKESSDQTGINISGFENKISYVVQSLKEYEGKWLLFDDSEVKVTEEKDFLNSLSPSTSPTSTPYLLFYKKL

A short description of test [14]: NFAT Signaling Pathway (AID 444; active = well fitted curve in either direction with a large enough effect, not every such curve was filed as active;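 also: carbachol stimulus at about its EC50 of 1 µM final; % is scaled to controls: 0 for no effect and ±100 for the full control effect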). The conditions noted are these: Jurkat NFAT-bla M1, carbachol, beta-lactamase ratio, 5 h; at 7.69 µM (top of the series) unless noted. The procedure, abridged: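 Read-out: CCF4 FRET ratio (460 nm/530 nm) after 1 h RT dye loading, used for %activity and AC50 from titration series. Cells: Jurkat NFAT-β-lactamase/M1 line, treated with compound plus 1 uM carbachol for 5 h, 37 °C.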

Test [15] can be described thus: Confirmation and Secondary Assay for Modulators of Hemoglobin Beta Chain Splicing at IVS2 654 locus (AID 910).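 Also: HeLa cells stably carrying EGFP split by mutant beta-globin IVS2-654 intron; per-well total GFP intensity by laser scanning cytometry after 2-day treatment; % of control where 0% means no effect.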 The following applies: HeLa EGFP-654 splicing reporter, GFP fluorescence, 48 h; series mostly up to 38.3 µM. In outline:
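Readout: per-well total peak green fluorescence (488 nm ex, 500–520 nm em) from objects 5–250 µm, reflecting correct splicing of an EGFP-654 reporter. Compounds were applied for 2 days at 37 °C to overnight-plated HeLa EGFP-654 cells; controls were DMSO and 500 nM IVS2-654 PNA.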

Test [16] in a line: Confirmation and Secondary Assay for Modulators of Hemoglobin Beta Chain Splicing at IVS2 705 locus (AID 930).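 Also: HeLa cells stably expressing the EGFP-705 splicing reporter; GFP fluorescence per well restored by corrected splicing of the IVS2-705 intron in EGFP; % of control where 0% means no effect.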 The following applies: HeLa EGFP-705 splicing reporter, GFP fluorescence, 48 h; series mostly up to 38.3 µM. In outline: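 HeLa EGFP-705 reporter; 500 cells/well, o/n 37C 5% CO2; cpd 2 d; 488 ex/500-520 em laser scan; total peak GFP intensity/well. Ref: 500 nM […] antisense PNA.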

Test [17] addresses 3',5'-cyclic-AMP phosphodiesterase 4B (Homo sapiens) (UniProt Q07343). Kind of test: qHTS Assay for Inhibitors of PDE-IV (AID 607; active = well fitted activation curve with a large enough effect in the main read-out, with a control signal flat, not every such curve was filed as active; also: % of control where 0% means no effect). The following applies: HEK293 ACTOne CNG channel cells, membrane potential fluorescence; series mostly up to 22.9 µM. The procedure, abridged: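 Live HEK293 cells with a modified cyclic nucleotide-gated (CNG) channel report intracellular cAMP via membrane-potential dye fluorescence (ex 535/em 590 nm). Endogenous PDE-IV was targeted. Compounds were tested at up to 22.9 uM final; RO 20-1724 100 uM served as control.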

Setting [18] is: measured here: cell count channel max response.
[19] abbreviates: measured here: lipid channel max response.

Chain of Glucocorticoid receptor (Homo sapiens) (P04150 whole entry, looked up, the tested form may be a part): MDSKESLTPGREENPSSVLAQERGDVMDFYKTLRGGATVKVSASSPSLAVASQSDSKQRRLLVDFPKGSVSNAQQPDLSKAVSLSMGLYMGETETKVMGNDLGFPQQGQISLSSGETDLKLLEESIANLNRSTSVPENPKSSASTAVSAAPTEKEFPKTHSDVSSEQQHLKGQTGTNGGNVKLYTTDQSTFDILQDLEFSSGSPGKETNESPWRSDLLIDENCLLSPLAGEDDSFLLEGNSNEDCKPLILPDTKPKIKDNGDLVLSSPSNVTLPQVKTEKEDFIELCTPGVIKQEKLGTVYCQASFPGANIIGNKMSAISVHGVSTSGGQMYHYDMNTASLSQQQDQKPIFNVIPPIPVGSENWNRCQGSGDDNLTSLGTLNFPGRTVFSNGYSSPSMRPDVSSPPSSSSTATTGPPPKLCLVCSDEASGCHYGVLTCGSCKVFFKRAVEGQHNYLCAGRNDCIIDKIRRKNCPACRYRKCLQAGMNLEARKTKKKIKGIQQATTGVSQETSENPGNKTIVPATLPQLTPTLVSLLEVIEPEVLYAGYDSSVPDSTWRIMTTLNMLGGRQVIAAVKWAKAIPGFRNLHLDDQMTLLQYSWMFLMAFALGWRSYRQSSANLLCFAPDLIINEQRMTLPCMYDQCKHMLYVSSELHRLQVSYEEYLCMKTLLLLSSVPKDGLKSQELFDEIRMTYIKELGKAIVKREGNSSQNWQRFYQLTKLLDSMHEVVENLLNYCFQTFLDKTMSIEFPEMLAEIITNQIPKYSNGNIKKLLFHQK
Chain of Cytochrome P450 3A4 (Homo sapiens) (P08684 whole entry, looked up): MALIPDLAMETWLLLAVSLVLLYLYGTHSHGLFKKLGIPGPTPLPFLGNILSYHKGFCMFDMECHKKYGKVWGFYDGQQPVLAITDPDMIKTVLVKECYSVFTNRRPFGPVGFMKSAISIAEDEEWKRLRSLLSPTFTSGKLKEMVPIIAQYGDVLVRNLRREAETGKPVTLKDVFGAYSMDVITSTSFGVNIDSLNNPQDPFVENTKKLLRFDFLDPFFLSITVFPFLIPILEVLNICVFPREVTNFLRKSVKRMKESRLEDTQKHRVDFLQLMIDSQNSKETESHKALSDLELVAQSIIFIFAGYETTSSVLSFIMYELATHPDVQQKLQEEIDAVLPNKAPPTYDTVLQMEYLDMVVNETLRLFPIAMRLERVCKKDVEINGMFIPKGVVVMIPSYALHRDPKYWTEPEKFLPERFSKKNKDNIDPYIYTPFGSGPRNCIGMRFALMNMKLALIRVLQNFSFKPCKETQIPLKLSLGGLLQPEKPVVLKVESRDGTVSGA
Chain of Dual specificity protein kinase CLK4 (Homo sapiens) (Q9HAZ1 whole entry, looked up): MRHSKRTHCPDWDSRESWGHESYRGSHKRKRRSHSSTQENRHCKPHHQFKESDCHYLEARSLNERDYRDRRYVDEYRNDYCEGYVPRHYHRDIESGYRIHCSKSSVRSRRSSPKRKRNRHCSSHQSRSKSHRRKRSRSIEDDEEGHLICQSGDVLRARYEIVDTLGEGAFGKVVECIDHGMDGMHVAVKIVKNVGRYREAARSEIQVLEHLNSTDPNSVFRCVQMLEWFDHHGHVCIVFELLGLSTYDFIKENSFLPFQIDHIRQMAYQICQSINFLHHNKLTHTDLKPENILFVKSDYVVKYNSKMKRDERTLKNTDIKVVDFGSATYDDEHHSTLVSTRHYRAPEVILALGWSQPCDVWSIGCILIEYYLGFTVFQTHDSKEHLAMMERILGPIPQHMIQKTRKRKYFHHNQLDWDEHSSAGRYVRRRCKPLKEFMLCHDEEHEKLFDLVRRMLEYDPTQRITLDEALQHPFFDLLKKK
Chain of Lysosomal acid glucosylceramidase (Homo sapiens) (P04062 whole entry, looked up): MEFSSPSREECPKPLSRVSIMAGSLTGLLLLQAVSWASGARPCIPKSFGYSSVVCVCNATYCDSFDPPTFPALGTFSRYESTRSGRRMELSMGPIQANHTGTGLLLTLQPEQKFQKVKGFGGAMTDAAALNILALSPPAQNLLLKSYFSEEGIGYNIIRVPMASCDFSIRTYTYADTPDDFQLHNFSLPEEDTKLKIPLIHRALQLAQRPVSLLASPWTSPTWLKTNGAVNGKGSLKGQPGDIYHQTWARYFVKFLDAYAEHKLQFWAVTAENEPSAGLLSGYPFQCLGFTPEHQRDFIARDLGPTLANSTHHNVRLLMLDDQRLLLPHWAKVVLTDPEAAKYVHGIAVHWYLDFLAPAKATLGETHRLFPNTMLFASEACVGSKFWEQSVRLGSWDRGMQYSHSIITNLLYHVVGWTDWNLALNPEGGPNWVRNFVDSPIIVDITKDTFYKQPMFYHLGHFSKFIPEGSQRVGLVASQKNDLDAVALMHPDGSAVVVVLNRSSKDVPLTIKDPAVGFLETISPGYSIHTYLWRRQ
Chain of Cytochrome P450 1A2 (Homo sapiens) (P05177 whole entry, looked up): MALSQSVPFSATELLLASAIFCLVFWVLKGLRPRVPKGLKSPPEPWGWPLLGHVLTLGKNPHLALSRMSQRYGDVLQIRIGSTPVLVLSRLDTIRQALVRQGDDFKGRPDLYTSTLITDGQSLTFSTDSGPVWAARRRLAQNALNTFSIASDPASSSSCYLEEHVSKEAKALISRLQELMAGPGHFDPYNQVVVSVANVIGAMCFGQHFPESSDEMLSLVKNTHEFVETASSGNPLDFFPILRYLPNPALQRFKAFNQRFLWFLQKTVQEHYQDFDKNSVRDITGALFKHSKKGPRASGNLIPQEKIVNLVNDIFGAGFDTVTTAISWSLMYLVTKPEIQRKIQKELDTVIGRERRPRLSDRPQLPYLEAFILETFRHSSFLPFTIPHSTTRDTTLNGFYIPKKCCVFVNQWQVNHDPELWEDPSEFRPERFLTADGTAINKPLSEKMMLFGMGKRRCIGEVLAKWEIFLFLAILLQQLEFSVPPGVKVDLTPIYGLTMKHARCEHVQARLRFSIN
Chain of 3',5'-cyclic-AMP phosphodiesterase 4B (Homo sapiens) (Q07343 whole entry, looked up): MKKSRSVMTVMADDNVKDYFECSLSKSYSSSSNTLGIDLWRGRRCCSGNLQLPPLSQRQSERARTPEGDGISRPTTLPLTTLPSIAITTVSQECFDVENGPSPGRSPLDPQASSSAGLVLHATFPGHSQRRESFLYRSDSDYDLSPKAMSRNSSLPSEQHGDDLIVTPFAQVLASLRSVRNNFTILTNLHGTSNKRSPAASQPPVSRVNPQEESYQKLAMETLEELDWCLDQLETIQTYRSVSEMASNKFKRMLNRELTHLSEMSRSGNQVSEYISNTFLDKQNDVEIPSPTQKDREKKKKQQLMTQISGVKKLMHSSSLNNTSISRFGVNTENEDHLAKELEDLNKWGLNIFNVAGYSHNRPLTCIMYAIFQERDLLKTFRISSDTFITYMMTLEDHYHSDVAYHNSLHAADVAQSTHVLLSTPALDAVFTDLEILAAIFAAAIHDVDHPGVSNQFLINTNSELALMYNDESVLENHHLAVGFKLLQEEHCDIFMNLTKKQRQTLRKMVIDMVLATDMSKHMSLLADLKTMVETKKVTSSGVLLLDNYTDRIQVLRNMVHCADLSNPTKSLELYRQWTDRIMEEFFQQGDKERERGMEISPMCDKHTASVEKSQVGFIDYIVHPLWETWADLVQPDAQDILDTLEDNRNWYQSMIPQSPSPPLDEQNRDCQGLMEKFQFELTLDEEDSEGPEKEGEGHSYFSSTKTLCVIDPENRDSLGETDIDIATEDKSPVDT

With `FC(F)(F)c1ccccc1-c1ccc2ncnc(NCc3cccs3)c2c1`, the Potency is > 11.4 µM (inactive) in test [1]; 7.94 µM (active) in test [3]; > 46 µM (inactive) in test [5]; > 46 µM (inactive) in test [6]; 5.01 µM (active) in test [8]; 3.16 µM (active) in test [10]. The figures for the activity change, negative = inhibition in test [2] and in test [11] were 13.7% (inactive) and -3.1% (inactive), respectively. Moreover, the activity, negative = inhibition in test [4] was -16.1% (inactive). Also, the Potency result in [7], in test [9], in [12] and in [13] was “inactive” each time. In addition, the max response came out at 9.21% in test [11] (setting [18]) and 5.18% in test [11] (setting [19]).
On to `COCCNc1ncnc2ccc(-c3ccccc3C(F)(F)F)cc12`, for which the activity change, negative = inhibition was 15.6% (inactive) in [2], 18.9% (inactive) in [14] and -1.49% (inactive) in test [11]. Also, the Potency is 1.58 µM (active) in [3], > 46 µM (inactive) in test [6] and 6.31 µM (active) in test [10]. Also, the activity, negative = inhibition in test [4] is -11.6% (inactive). The Potency result in [7], in test [9] and in test [13] was “inactive” throughout. The max response in test [11] (setting [18]) was -4.06%; in test [11] (setting [19]) it was -5.73%.
In the case of `C=CC(C)(O)CCC=C(C)C` (stereo unspecified), the Potency result in test [7], in test [8] and in test [13] was “inactive” each time. In addition, the activity change, negative = inhibition in test [11] is -9.56% (inactive). In addition, the max response in test [11] (setting [18]) is -17.5%; in test [11] (setting [19]) it was -25.1%.
For `CC1(C)SC2C(NC(=O)Cc3ccccc3)C(=O)N2C1C(=O)O` (stereo unspecified), the Potency result in [15] and in test [13] was “inactive” in each case. For the same compound, the result in [16] was inactive. For the same compound, the activity change, negative = inhibition in test [11] is 5.55% (inactive). The max response came to 11.4% in test [11] (setting [18]) and 23.9% in test [11] (setting [19]).
As to `Cc1cnc(CNc2ncnc3ccc(-c4ccccc4C(F)(F)F)cc23)cn1`, the Potency was > 11.4 µM (inactive) in test [1]; 12.6 µM (active) in [3]; > 46 µM (inactive) in test [5]; > 46 µM (inactive) in test [6]; 2 µM (active) in [8]. Also, the figures for the activity change, negative = inhibition in test [2], in [14] and in test [11] were 15.7% (inactive), -22.4% (inactive) and 0.934% (inactive), respectively. Further, the Potency result in test [7], in test [17], in [9], in test [12] and in [13] was “inactive” throughout. Besides, the figures for the max response in test [11] (setting [18]) and in test [11] (setting [19]) were 8.56% and 7.96%, respectively.
Take `COS(C)(=O)=O`: the Potency entry in [7], in [8] and in test [13] was “inactive” throughout. The compound was classed as inactive in test [16]. For the same compound, the activity change, negative = inhibition in test [11] is 5.21% (inactive). The max response was -1.86% in [11] (setting [18]) and 4.2% in test [11] (setting [19]).
Turning to `COc1ccccc1CNc1ncnc2ccc(-c3cccc(C#N)c3)cc12`, the Potency in test [1] is > 11.4 µM (inactive); in test [3], 0.251 µM (active); in [5], > 46 µM (inactive); in test [6], > 46 µM (inactive); in [8] it was 7.94 µM (active); in test [10], 5.01 µM (active). Further, the figures for the activity change, negative = inhibition in test [14] and in test [11] were -8.04% (inactive) and -12.8% (inactive), respectively. Further, the activity, negative = inhibition in test [4] is -17.5% (inactive). For the same compound, the Potency entry in [7], in [9], in test [12] and in [13] was “inactive” each time. Besides, the max response in [11] (setting [18]) was -3.32%; in [11] (setting [19]), -14.8%.
